NADH coupling – inhibitors of PK/LDH coupling enzymes, profiling panel, artefact control, biochemical, MLSMR library; coupled PK/LDH NADH assays, four targets; IC50, µM (series often up to 10 µM), for the others: top-dose inhibition; actives 0.02% (n = 65,000);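 active = single-dose screening hits from any of four coupled enzyme assays that gave an IC50 when retested across doses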;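 also: the DPM-DC format reads NADH fluorescence rather than 340 nm absorbance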
PMK inhibit – S. pneumoniae PMK inhibitors, primary screen, biochemical, mevalonate pathway, pilot trial included | inhibition, % at 10 µM | purified PMK, PK/LDH-coupled NADH absorbance 340 nm | actives 0.49% (n = 65,000) | AID 539, 2006;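 active = top-ranked compounds by inhibition in the single 10 µM screen, taking a fixed number of the strongest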;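 also: 0% = full reaction with DMSO carrier and 100% = background rate without enzyme reaction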
Spn MK inh – S. pneumoniae MK inhibitors, primary screen, biochemical, PK/LDH-coupled NADH absorbance | purified MK, PK/LDH-coupled NADH absorbance 340 nm | actives 0.48% (n = 65,000) | inhibition, % at 10 µM | mevalonate kinase [Streptococcus pneumoniae D39] | AID 555, 2006;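 active = ranked among the strongest by inhibition in the single 10 µM screen, a fixed top-ranked set picked for dose follow-up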
Fluor 339 460 – intrinsic fluorescence of library compounds, ex339/em460 – biochemical, MLSMR library, data from DPM-DC assay, artefact control, profiling panel; actives 5.5% (n = 65,000); compound autofluorescence, ex339/em460 nm, NADH buffer; stronger effect = higher value; 1 = no-compound wells, NADH background; fluorescence fold increase at 10 µM;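 active = at 10 µM, mean starting fluorescence two-fold or more over control wells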;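 also: signal is the first read of a kinetic run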
DPM-DC inhibit – S. pneumoniae DPM-DC inhibitors, primary screen, biochemical, PK/LDH-coupled NADH fluorescence | purified DPM-DC | calls only at 10 µM | actives 0.49% (n = 65,000);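 active = the 320 compounds with the highest percent inhibition in the single-dose primary screen, excluding strongly autofluorescent ones, cut at about 32% in these data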;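 also: kinetic rate of NADH fluorescence loss reporting ADP formed by the decarboxylase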
Active calls of the source: *; i = inactive; . = not tested or not shown; + = active, no number. In the library only some 6.6% were active in any assay of this set; here they are far more common.

SMILES	NADH coupling	PMK inhibit	Spn MK inh	Fluor 339 460	DPM-DC inhibit
Cc1cccc(NS(=O)(=O)c2cccc3cccnc23)n1	4%	1	10	1.1	i
CCOC(=O)c1cc(-c2ccco2)nc2c1c(C)nn2CCC#N	2%	12	2	2.4*	.
N#Cc1c(N2CCOCC2)nc(-c2ccco2)c2c1CCCC2	5%	0	10	2.3*	.
COC(=O)c1c(-c2ccccc2)csc1NC(=O)c1ccco1	5%	10	0	4.9*	.
COC(=O)c1c(C)cc(C)n2c1nc1ccccc12	16%	20	12	3.5*	.
COc1ccc2c(c1)c1ncnc(N3CCN(Cc4ccc5c(c4)OCO5)CC3)c1n2C	6%	7	5	3.2*	i
COc1ccc(C(=O)N2CCN(Cc3cc(OC)c(O)c(OC)c3)CC2)cc1OC	4%	4	9	1.1	i
CCOC(=O)C1CCN(C(=O)Nc2ccc3nc(-c4ccco4)c(-c4ccco4)nc3c2)CC1	15%	0	20	1.7	i
Cc1ccc(S(=O)(=O)N2CCC(C(=O)Nc3ccccc3N3CCCCC3)CC2)cc1	4%	11	0	1	i
CCOC(=O)c1sc2nc(N3CCOCC3)c3c(c2c1N)CCC3	11%	5	17	3.6*	.
COC(=O)C1=CN(C)C=C(C(=O)OC)C1c1ccsc1	8%	10	5	2.2*	.
Cc1ccccc1S(=O)(=O)Nc1nc2ccccc2nc1N1CCOCC1	6%	5	9	1.1	i
CC1(C)CC(=O)CC(C)(C)N1OC(=O)c1ccccn1	2%	19	2	1	i
CCOC(=O)c1cccc(NC(=O)c2cccs2)c1	5%	5	6	1.2	i
CN1CCN(C(=O)CSc2nc(-c3cccs3)ccc2C#N)CC1	7%	0	13	2.3*	.
COC(=O)c1[nH]c2ccccc2c1NC(=O)CN1CCN(C/C=C/c2ccccc2)CC1	9%	13	11	1.8	i
COCCCNC(=O)CSC1=Nc2ccccc2C2=NC(CC(=O)NCc3ccccc3)C(=O)N12 (stereo unspecified)	15%	16	13	3.4*	i
CCOC(=O)C1CCCN(C(=O)Nc2cccc(Cl)c2)C1 (stereo unspecified)	6%	2	8	1.1	i
O=C(Nc1ccc2nn(-c3ccccc3)nc2c1)c1ccc2c(c1)OCCO2	5%	0	9	2.2*	.
CCC(C)NCC(=O)Nc1ccc(-c2nc3cc(NC(=O)CNC(C)CC)ccc3o2)cc1 (stereo unspecified)	11%	13	8	3.7*	.
CCOC(=O)CC(=O)CSc1[nH]c(=O)cc(C)c1C#N	3%	0	7	1.1	i
Cc1ccc(S(=O)(=O)/N=C(\CN2CCCCC2)N2CCOCC2)cc1	5%	8	7	1	i
CCOc1cc(C(=O)N(C)Cc2cc3cc(OC)ccc3[nH]c2=O)cc(OCC)c1OCC	6%	13	13	1.6	i
CCS(=O)(=O)N1Cc2ccccc2CC1C(=O)N1CCN(c2ccccc2)CC1 (stereo unspecified)	4%	8	5	1	i
CC(=O)Nc1cccc(NC(=O)CSc2nnnn2Cc2ccccc2)c1	35%	7	.	0.41	+
SMILES	NADH coupling	PMK inhibit	Spn MK inh	Fluor 339 460	DPM-DC inhibit
O=C(NC1CCCC1)C(c1cccs1)N(CC1CCCO1)C(=O)Cc1cccs1 (stereo unspecified)	8%	13	12	1	i
CCOc1ccc(-n2c(=S)sc3c(=O)[nH]c(SCC(=O)NCc4ccco4)nc32)cc1	4%	12	0	1	i
CCOC(=O)c1cc(-c2ccncc2)nc2c1c(C)nn2C	12%	19	4	5.1*	.
O=C(Nc1ccc2oc(-c3ccc(F)cc3)nc2c1)c1ccccc1F	9%	9	7	3*	i
COc1ccccc1-c1nnc(SCCN2CCOCC2)n1-c1ccc(C)cc1	0%	0	0	1.1	i
COc1ccc(S(=O)(=O)NCCCN2CCOCC2)c2ccccc12	3%	6	9	1.1	i
CCOC(=O)c1cc2c(=O)n3cccc(C)c3nc2n(CCc2ccc(OC)c(OC)c2)c1=N	7%	12	10	1.2	i
CCCOC(=O)c1cc(=O)[nH]c2ccccc12	6%	11	0	2.3*	i
Cc1ccc(C2C3=C(CC(C)(C)CC3=O)Nc3[nH]c(=S)[nH]c(=O)c32)cc1 (stereo unspecified)	12%	18	13	1.1	i
COc1cccc(/C(O)=C2/C(=O)C(=O)N(CCN3CCOCC3)C2c2cccs2)c1 (stereo unspecified)	7%	17	3	1.1	i
Nc1ccc(-c2nc3ccccc3[nH]2)cc1	3%	0	6	2.1*	.
O=C(Cc1c[nH]c2ccccc12)NCc1ccc2c(c1)OCO2	2%	6	0	1	i
Cc1cc(NC(=O)c2cc3nc4c(c(C(F)(F)F)n3n2)CCc2ccccc2-4)no1	16%	23	8	2.2*	.
CCc1nnc(NC2=NCCC2)s1	7%	17	3	1.1	i
CC1CCCN(c2oc(-c3cccc4ccccc34)nc2C#N)C1 (stereo unspecified)	2%	0	4	3.8*	.
Cc1cc(C)n(C(=O)c2cc3ccccc3c(=O)o2)n1	6%	14	5	1.1	i
CCCCCNC(=O)C(C#N)c1nc2ccccc2nc1N1CCCC1 (stereo unspecified)	10%	4	10	2.4*	i
Nc1ccc(C(=O)OCc2nc3ccccc3[nH]2)cc1	6%	16	0	1	i
CCCCS(=O)(=O)c1sc2nc3c(cc2c1N)CCCC3	8%	6	10	3.3*	.
CCCCNC(=O)c1ccc2c(c1)N(CC)C(=O)c1ccccc1S2(=O)=O	1%	0	3	1.1	i
Brc1c(CSc2nc3ccccc3o2)nc2ncccn12	10%	9	10	5*	.
CCc1nnc(NC(=O)CSc2nnc(Cc3cccn3C)n2C)s1	13%	28*	9	1	i

Screening data deposited in PubChem by SRMLSC.
